Sampled rows, rich in hits. Any-hit rate of the full collection: about 21%.
Pf growth 48h: inhibits P. falciparum growth in the first generation, 48 h | P. falciparum luciferase growth in erythrocytes, 48 h | Potency, µM (top dose mostly 28.7 µM), without a hit: at the highest dose activity change, negative = inhibition, hits mostly inhibitors | hit rate 5.9% among 310,000; also: potency is read from the fitted curve at half-maximal effect; % is scaled to controls: 0 for no effect and ±100 for the full control effect
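A one-generation exposure of luciferase-tagged malaria parasites in RPMI 1640/Albumax erythrocyte culture, 37 C and 5% CO2. Inhibition is inferred from decreased luminescence after adding detection reagent.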
Pf growth 96h: P. falciparum growth inhibition at 96 hours | Potency, µM (top dose mostly 28.7 µM), for inactives: at the top dose activity change, negative = inhibition, hits mostly inhibitors | hit rate 6.9% among 320,000 | P. falciparum luciferase reporter growth, 96 h; also: potency is read from the fitted curve at half-maximal effect; % is scaled to controls: 0 for no effect and ±100 for the full control effect
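96 h incubation, 37 C, 5% CO2, of luciferase-reporter P. falciparum-infected RBCs (2% hematocrit, 0.05% parasitemia final) with test compounds; endpoint luminescence.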
HCMV inh: inhibitors of human cytomegalovirus | HFF cells, HCMV-luciferase reporter, 72 h; stronger effect = lower value | activity change, negative = inhibition, % at 57.5 µM | hit rate 4.5% among 410,000; in the data active = activity change below about -60%; inconclusive = no clear call, values can overlap the other calls; inactive = above about -39%; also: % is scaled to controls: 0 for no effect and ±100 for the full control effect
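Steps: HFFs plated, 16 h 37C; compounds added; HCMV-luciferase added to MOI 1 PFU/cell; 72 h 37C; OneGlo reagent, 5 min room temperature; luminescence read, normalized to controls.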
HCV inhibitor: HCV inhibition. AID 651820. hit rate 3.4% among 340,000. Potency, µM (highest dose often 41.8 µM), without a hit: at the highest dose activity change, negative = inhibition, usual class: inhibitors. Huh7.5.1 HCVcc-Cre infection, luciferase reporter, 44 h; also: potency is read from the fitted curve at half-maximal effect; % is scaled to controls: 0 for no effect and ±100 for the full control effect
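Luciferase read-out (15 sec integration) after a 15 min room-temperature substrate step quantifies HCVcc-Cre infection. Cells, 1,000 per well, had compound added 4 h post-plating, then virus at ~0.5 moi, and were cultured 44 h.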
Cycloheximide cs: affects cycloheximide protein synthesis inhibition readout, counter-screen | cell reporter, cycloheximide protein synthesis inhibition counterscreen | max response, % | hit rate 12% among 300,000; in the data active = max response mostly above about 13%, no sharp cut-off; inactive = mostly below about 14%; also: read at 38.3 µM for the half of the compounds with a filed dose; 0% is about no effect
Shiga inhibitor: inhibitors of Shiga toxin in Vero cells; Vero cells, Shiga toxin protein synthesis inhibition reporter; inhibition, % at 38.7 µM; hit rate 9.2% among 290,000; in the data active = inhibition mostly above about 28%, no sharp cut-off; inactive = mostly below about 43%; also: 0% is about no effect
Active calls of the source: *. Unless noted, calls follow the shape of the dose curve; as a rule, active = well fitted inhibition curve with a large enough effect; inconclusive = small, poorly fitted or top-dose-only effect, or another doubt; inactive = no such curve, though single readings can be large or run the other way.

Screening CC(=O)Nc1cccc(C(=O)OCC(=O)NNC(=O)c2cccs2)c1 returned Pf growth 48h 36%, Pf growth 96h 4%, HCMV inh -16 and HCV inhibitor 13%.
Cc1cc(-c2ccccc2)nc(N2CCC(C(=O)NCc3ccccc3Cl)CC2)n1 was read as Pf growth 48h 39%, Pf growth 96h -18%, HCV inhibitor 3%, Cycloheximide cs 27* and Shiga inhibitor 54*.
COc1ccccc1N(CC(O)Cn1c2ccccc2c2ccccc21)S(=O)(=O)c1ccccc1 (stereo not drawn) was read as Pf growth 48h 12µM*, Pf growth 96h 10µM*, HCMV inh -11, HCV inhibitor inconclusive, Cycloheximide cs 4 and Shiga inhibitor 14.
For COc1ccc(OCCC(=O)Nc2ccccc2)cc1 the results were Pf growth 48h 26%, Pf growth 96h 6%, HCMV inh 65, HCV inhibitor 3%, Cycloheximide cs 17* and Shiga inhibitor 26*.
`O=C(Nc1ccc(F)cc1F)c1cccc(C(=O)Nc2ccc(F)cc2F)n1` gave Pf growth 48h 43%, Pf growth 96h inconclusive, HCMV inh -99*, HCV inhibitor -15%, Cycloheximide cs -1 and Shiga inhibitor -5.
For Cc1ccc(SCC(=O)Nc2ccc(S(=O)(=O)Nc3ncccn3)cc2)cc1 the results were Pf growth 48h 53%, Pf growth 96h 56%, HCMV inh -33, HCV inhibitor -29%, Cycloheximide cs 3 and Shiga inhibitor -2.
`Cc1cccc(OCC(=O)Nc2ccccc2C(=O)OCc2cc(=O)n3nc(C)sc3n2)c1` gave HCMV inh -26.
For COc1ccc(Nc2ncnc3c2c(-c2ccccc2)cn3-c2ccc(C)c(Cl)c2)cc1OC the results were HCMV inh -4.
`CC(C)C(=O)N1CCN(c2ccc(NC(=O)c3ccc([N+](=O)[O-])o3)cc2Cl)CC1` gave Pf growth 48h 8%, Pf growth 96h inconclusive, HCMV inh -100*, HCV inhibitor 10µM*, Cycloheximide cs -13 and Shiga inhibitor -39.
For CCc1ccc(NC2=NCC(c3ccccc3)S2)cc1 (stereo not drawn) the results were Pf growth 48h inconclusive, Pf growth 96h -93%, HCMV inh 9, HCV inhibitor inconclusive, Cycloheximide cs 58* and Shiga inhibitor 82*.
For O=C(O)c1ccccc1C(=O)NC1CCCc2ccccc21 (stereo not drawn) the results were Pf growth 48h 30%, Pf growth 96h -11%, HCMV inh 33, HCV inhibitor 27%, Cycloheximide cs -2 and Shiga inhibitor -4.
COc1cc(C(=O)N(Cc2cccc(Cl)c2)C2CCS(=O)(=O)C2)cc(OC)c1OC (stereo not drawn) was read as Pf growth 48h inconclusive, HCMV inh 20, HCV inhibitor 13%, Cycloheximide cs -1 and Shiga inhibitor -7.
CCc1ccc(-n2c(=O)c3c4c(sc3n(CC(=O)N3CCC(C)CC3)c2=O)CCC4)cc1 was read as HCMV inh -6.
`COc1ccc(Cl)cc1C(=O)NCC(c1ccc(N(C)C)cc1)N1CCCC1` (stereo not drawn) gave HCMV inh 4.
Screening O=C(O)[C@H](Cc1ccccc1)NC(=O)N1CCN(c2ccc(F)cc2)CC1 returned Pf growth 48h 16%, Pf growth 96h -3%, HCMV inh 12, HCV inhibitor 22%, Cycloheximide cs 1 and Shiga inhibitor -7.
For CCCC(=O)OC(C(=O)Nc1cc(C(F)(F)F)ccc1Cl)c1ccccc1 (stereo not drawn) the results were Pf growth 48h 13µM*, Pf growth 96h 13µM*, HCMV inh -39, HCV inhibitor -7%, Cycloheximide cs -4 and Shiga inhibitor -3.
For Cc1ccc(CN2CCC[C@]3(N[C@H](c4ccc(C)cc4)[C@@H]4C(=O)N(Cc5ccccc5)C(=O)[C@@H]43)C2=O)cc1 the results were HCMV inh 2.
For O=C(Nc1ccc(N2CCCCC2)c(Cl)c1)c1cccnc1 the results were Pf growth 48h -14%, Pf growth 96h -4%, HCMV inh -78*, HCV inhibitor inconclusive, Cycloheximide cs 25 and Shiga inhibitor 96*.
Screening Cc1cc(C)c(S(=O)(=O)N2CCCOC2CNC(=O)C(=O)NCCc2c[nH]c3ccccc23)c(C)c1 (stereo not drawn) returned Pf growth 48h inconclusive, Pf growth 96h inconclusive, HCMV inh -82*, HCV inhibitor inconclusive, Cycloheximide cs -2 and Shiga inhibitor 10.
O=C(Nc1nnc(-c2cccc(F)c2)s1)Nc1ccccc1F was read as Pf growth 48h 58%, Pf growth 96h 14%, HCMV inh -34, HCV inhibitor 5%, Cycloheximide cs 3 and Shiga inhibitor -3.
O=C(N/N=C/c1ccccn1)c1ccc(Br)o1 was read as Pf growth 48h inconclusive, Pf growth 96h inconclusive, HCMV inh 52, HCV inhibitor 5%, Cycloheximide cs 19* and Shiga inhibitor 44*.
For O=C(O)/C=C/C(=O)NNC(=O)c1cccc(Br)c1 the results were Pf growth 48h 20%, Pf growth 96h 20%, HCMV inh -9, HCV inhibitor 8%, Cycloheximide cs 25* and Shiga inhibitor 39*.
CCOc1ccc2nc3cc(NCc4ccc(OC)cc4)ccc3c(N)c2c1 was read as Pf growth 48h 2.3µM*, Pf growth 96h 2.6µM*, HCV inhibitor inconclusive, Cycloheximide cs 2 and Shiga inhibitor -5.
Screening CCOC(=O)/C(C(=Nc1ccccc1)Nc1ccccc1)=C(\C)O returned Pf growth 48h -1%, Pf growth 96h 10µM*, HCMV inh 56, HCV inhibitor -19%, Cycloheximide cs 2 and Shiga inhibitor -4.
For CC(Oc1ccc(C#N)cc1)C(=O)Nc1ccc(-n2cnnn2)cc1 (stereo not drawn) the results were Pf growth 48h 4.7µM*, Pf growth 96h 3.3µM*, HCMV inh 0 and HCV inhibitor 8%.
`CCOC(=O)c1nnn2c1nc(N1CCCCC1)c1ccccc12` gave Pf growth 48h inconclusive, Pf growth 96h inconclusive, HCMV inh -19, HCV inhibitor -27%, Cycloheximide cs 6 and Shiga inhibitor 10.
Screening COc1ccc(NC(=O)/C(C#N)=C/c2cc(C)n(-c3ccc(N4CCOCC4)c([N+](=O)[O-])c3)c2C)cc1 returned Pf growth 48h inconclusive, Pf growth 96h inconclusive, HCMV inh inconclusive, HCV inhibitor inconclusive, Cycloheximide cs -3 and Shiga inhibitor -20.
Screening CCOC(=O)c1c(C)[nH]c(C(=O)N(C)CC(=O)Nc2ccc(OC)cc2)c1C returned Pf growth 48h -24%, Pf growth 96h inconclusive, HCMV inh 0 and HCV inhibitor -20%.
For O=C(NCc1ccc2c(c1)OCO2)c1cccc(S(=O)(=O)N2CCCCC2)c1 the results were Pf growth 48h inconclusive, Pf growth 96h 55%, HCMV inh -1, HCV inhibitor -1%, Cycloheximide cs 2 and Shiga inhibitor -2.

Assay outcomes: PubChem BioAssay, National Center for Advancing Translational Sciences (NCATS)
